An excerpt weighted towards active compounds, which were near 18% of everything screened.
TDP1 cell CPT: DT40-hTDP1 cell growth loss with CPT. actives 12% (n = 420,000). chicken DT40 Tdp1-/-;hTDP1 cells + 20 nM CPT, ATP luminescence, 48 h. Potency, µM (top dose mostly 46.2 µM), without a hit: at the highest dose activity change, negative = growth inhibition, most hits filed as inhibitors; also: potency is read from the fitted curve at half-maximal effect; nearly all actives have a fitted effect of over 55% in size
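Chicken DT40 Tdp1-/- cells complemented with human TDP1, 400 cells/well, exposed to compounds plus 20 nM camptothecin for at least 48 h at 37 C; viability read as ATP content by CellTiter-Glo luminescence.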
TDP1 cell noCPT: qHTS for Inhibitors of human tyrosyl-DNA phosphodiesterase 1 (TDP1): qHTS in cells in absence of CPT; AID 686978, 2013; actives 15% (n = 420,000); Potency, µM (top dose mostly 46.2 µM), for inactives: top-dose activity change, negative = growth inhibition, most hits filed as inhibitors; DT40 Tdp1-/- hTDP1 cells, no CPT, ATP luminescence, 48 h; also: potency is read from the fitted curve at half-maximal effect; nearly all actives have a fitted effect of over 55% in size
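No-CPT arm: Tdp1-/-;hTDP1 DT40 cells (400/well) plus compounds, incubated ≥48 hr at 37 °C. Readout CellTiter-Glo luminescence.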
Gal4-VP16 FLuc: counter-screen for ROR gamma inhibitors: Gal4-VP16 reporter; actives 3.5% (n = 310,000); Potency, µM (series often up to 53.6 µM), inactives show top-dose activity, negative = inhibition, hits mostly inhibitors; Drosophila S2 Gal4-VP16 UAS-luciferase, luminescence, 20 h; AID 2546;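 also: Gal4-VP16 expression switched on by copper sulfate through the metallothionein promoter; potency is read from the fitted curve at half-maximal effect; nearly all actives have a fitted effect of over 50% in size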
IL1B secr inh: inflammasome signaling inhibition, IL-1 beta readout | THP-1 LPS/ATP IL-1B secretion, AlphaLISA, 16 h; stronger effect = lower value | activity change, % at 57.5 µM | actives 4.7% (n = 360,000); in the data active = activity change below about -50%; inconclusive = mostly about -30% to -49%
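THP-1 cells pretreated 1 hr with compounds (up to 57.5 uM final), then stimulated with LPS (250 ng/mL final) plus ATP (1.25 mM final); secreted IL-1B measured by AlphaLISA after 16 hr, decreased signal indicating inhibition.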
LDHA inh: LDHA (human) enzyme inhibition. purified LDHA, NADH/diaphorase-resazurin fluorescence; stronger effect = lower value. activity change, % (values are at about 110 or 230 µM). actives 0.15% (n = 480,000). AID 1347041; in the data active = activity change below about -30%; inconclusive = mostly about -25% to -30%;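 also: plate controls were DMSO wells for no effect and wells without enzyme for full effect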
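Resorufin fluorescence (ex540/em590), read at 0 and 20 min after diaphorase/resazurin addition, reports the NADH left after a 5 min room-temperature reaction of 2 nM human LDH5 with 0.06 mM NADH and 0.2 mM pyruvate.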
RORg inh: blocks mouse ROR gamma transcriptional activity. actives 5.4% (n = 310,000). P51450. Potency, µM (titrated, usually from 53.6 µM), for the others: at the highest dose activity change, negative = inhibition, hits mostly inhibitors. Drosophila S2 Gal4-RORgamma UAS-luciferase reporter, 20 h; also: potency is read from the fitted curve at half-maximal effect; nearly all actives have a fitted effect of over 60% in size
Target sequence (P51450 whole entry, looked up, the tested form may be a part): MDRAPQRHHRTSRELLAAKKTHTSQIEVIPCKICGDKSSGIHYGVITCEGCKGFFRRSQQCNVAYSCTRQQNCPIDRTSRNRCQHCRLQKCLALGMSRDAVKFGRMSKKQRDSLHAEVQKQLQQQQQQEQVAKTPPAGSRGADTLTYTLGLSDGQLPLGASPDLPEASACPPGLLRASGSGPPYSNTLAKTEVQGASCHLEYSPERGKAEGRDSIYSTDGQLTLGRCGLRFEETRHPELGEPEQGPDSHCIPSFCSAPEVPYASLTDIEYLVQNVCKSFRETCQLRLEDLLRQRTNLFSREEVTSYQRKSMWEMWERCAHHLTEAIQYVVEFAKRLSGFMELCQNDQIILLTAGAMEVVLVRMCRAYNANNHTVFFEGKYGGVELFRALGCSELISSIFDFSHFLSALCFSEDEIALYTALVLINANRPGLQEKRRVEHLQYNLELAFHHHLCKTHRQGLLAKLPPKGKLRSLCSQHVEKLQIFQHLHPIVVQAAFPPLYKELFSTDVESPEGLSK
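Read-out: Photinus luciferase luminescence; inhibitors lower reporter signal. Insect Schneider cells with Gal4-ROR gamma fusion under metallothionein promoter, UAS reporter; 700 uM final copper sulfate induction, 20 hr, ambient temperature.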
* marks the source's active call; other numbers are inactive results; ? = inconclusive; . = no result given; [ ] = another dose, or the depositor's remark. Unless noted, calls follow the shape of the dose curve; as a rule, active = well fitted curve in the direction sought with a large enough effect; inconclusive = small, poorly fitted or top-dose-only effect, or another doubt; inactive = no such curve, though single readings can be large; an effect the other way counts as inactive or inconclusive. Unless noted, % is scaled to controls: 0 for no effect and ±100 for the full control effect.

SMILES	TDP1 cell CPT	TDP1 cell noCPT	Gal4-VP16 FLuc	IL1B secr inh	LDHA inh	RORg inh
O=C(COC(=O)Cc1c[nH]c2ccccc12)Nc1ccccc1	2%	-23%	-1%	18	-6	15%
O=C(Nc1ccc(Cl)cc1)C1Sc2nnc(-c3ccccc3)n2NC12CCCCC2 (stereo unspecified)	.	.	.	.	9	.
CCCn1c(=O)c2sc(N3CCCC3)nc2n(CC(=O)Nc2ccccc2OCC)c1=O	.	.	.	.	1	.
COc1cccc(CN2CCCCCC2c2cccs2)c1OC (stereo unspecified)	.	.	.	.	3	.
CCOC(=O)C1=C(C)NC(=S)NC1c1ccsc1 (stereo unspecified)	0%	16%	?	-8	-2	11µM*
CC(C)(C)N(Cc1ccccc1)C(=O)CN1C(=O)c2ccccc2C1=O	3%	0%	23%	-11	-6	0%
CCN(CC)S(=O)(=O)c1ccc(N2CCCC2)c(NS(=O)(=O)c2ccc3ccccc3c2)c1	.	.	.	.	10	.
CN(C)c1nc(OCCNC(=O)COc2ccc(Cl)cc2Cl)nc(N2CCOCC2)n1	15µM*	13µM*	-4%	19	-2	-1%
COc1ccc(/C=N/NS(=O)(=O)c2ccccc2)cc1OS(=O)(=O)c1ccc(C)cc1	?	18µM*	4%	21	2	?
COc1ccc(-n2cc3ccc([N+](=O)[O-])cc3n2)cc1	?	29µM*	-14%	-5	4	-18%
CCCNC(=O)c1ccc(OC(C)C)cc1	.	.	.	.	-1	.
COc1cc(OC)c2c(C)c(CC(=O)Nc3cccc(C(C)=O)c3)c(=O)oc2c1	.	.	.	.	0	.
COc1ccc(-c2nnc(SCc3csc(Nc4ccc(C)cc4)n3)o2)cc1	.	.	.	.	6	.
COc1ccc(C(=O)NC(=S)N2CCC(C)CC2)cc1	?	?	4µM*	-16	-3	1.4µM*
CCC(Oc1ccc(F)cc1)C(=O)N1CCC(c2nc3ccccc3o2)CC1 (stereo unspecified)	.	.	.	.	7	.
CC(C)Cn1cc(NC(=O)NCc2ccccc2Cl)c2ccccc2c1=O	?	18µM*	.	.	6	.
CCN(CC)S(=O)(=O)c1ccc(N2CCCC2)c(NS(=O)(=O)c2ccc(F)cc2)c1	?	15µM*	-1%	-1	2	25%
Cc1ccc(C)c(NC(=O)C2CCCN(S(=O)(=O)c3cccc4nsnc34)C2)c1 (stereo unspecified)	-31%	26µM*	.	.	-3	.
Cc1cccc(C)c1OCCCCN1CCNCC1	-13%	-21%	5%	0	-24	2%
CN1/C(=C/C(=O)COC(=O)C2COc3ccccc3O2)C(C)(C)c2ccccc21 (stereo unspecified)	26µM*	21µM*	.	10	-1	.
Cc1ccc(-c2nnc(Oc3cccc(C)c3)c3ccccc23)cc1	?	?	0%	-75*	-1	-2%
Cc1ccc(C(C(=O)NC2CCCCC2)N(C(=O)Cc2c[nH]c3ccccc23)c2ccccc2C)o1 (stereo unspecified)	26µM*	21µM*	?	21	0	20%[10 µM]
COc1ccc(-n2cc(CN(C)C(C)c3ccncn3)c(-c3cccc(F)c3)n2)cc1 (stereo unspecified)	?	?	-14%	-51*	1	-33%
COc1ccccc1N1CCN(C(=O)c2cc(C(C)(C)C)oc2C)CC1	?	21µM*	0%	-60*	-3	9%
Cc1nc2cc(NC(=O)COc3ccccc3C)ccc2o1	.	.	.	.	-5	.

Assay outcomes: PubChem, National Center for Advancing Translational Sciences (NCATS)
